Source: PubChem BioAssay
Compounds with a hit are over-represented: about 7.9% of the library has one in this group of screens.
HT1080-NT tox = kills 2HG-producing HT-1080-NT fibrosarcoma cells. HT-1080-NT fibrosarcoma viability, CellTiter-Glo ATP luminescence, 48 h. Potency, µM (doses to about 46.1 µM), for inactives: at the highest dose activity, negative = less viability, usual class: cytotoxic. 360,000 compounds, 1.6% hits;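 further: NT is the 2HG producing partner of a matched IDH1 knockdown line; 0% = DMSO-treated cells and -100% = media-only wells without cells; nearly all actives have a fitted effect of over 55% in size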
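Read-out is CellTiter-Glo luminescence after 10 minutes at room temperature, following 48 hours' compound treatment of HT-1080-NT cells (750 cells/well, RPMI, 5% FBS, 37 degrees C).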
HT1080 IDH1KD tx = kills HT-1080 cells with IDH1 knockdown; HT-1080 IDH1 knockdown viability, ATP luminescence, 48 h; Potency, µM (doses to about 46.1 µM), without a hit: top-dose activity, negative = toxicity, most hits filed as cytotoxic; 360,000 compounds, 2% hits;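 further: 0% = DMSO wells and -100% = cell-free medium wells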
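In this qHTS, HT-1080 cells depleted of IDH1 are exposed for 48 h at 37 °C to compound titrations. Toxicity is scored from CellTiter-Glo luminescence, with DMSO as full viability and medium alone as none.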
KB-V1 MDR tox = kills drug-selected multidrug resistant KB-V1 cells; KB-V1 MDR cells viability, CellTiter-Glo, 72 h; Potency, µM (top dose mostly 46.1 µM), usual class: cytotoxic; 400,000 compounds, 3.4% hits; further: on the % scale 0 is the no-effect control and ±100 the full control effect; nearly all actives have a fitted effect of over 60% in size
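KB-V1 cells (P-gp-expressing MDR subline of KB-3-1) in phenol-red-free DMEM with 10% FBS were exposed to library compounds over a concentration series for 72 h at 37 degrees C. Viability read by CellTiter-Glo luminescence; concentration-effect curves fitted after normalization.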
MCF10A rerep = induces DNA re-replication in MCF 10a normal breast cells. MCF 10A DNA re-replication, Hoechst nuclear intensity, 48 h. Potency, µM (top dose mostly 46.1 µM), without a hit: top-dose activity, positive = re-replication, usual class: activators. 350,000 compounds, 2.9% hits. AID 624296; further: % of control where 0% means no effect; nearly all actives have a fitted effect of over 50% in size
SW480 rerep = induces DNA re-replication in SW480 colon adenocarcinoma cells | SW480 DNA re-replication, Hoechst DNA content imaging, 48 h | Potency, µM (top dose mostly 46.1 µM), for the others: at the highest dose re-replication activation, usual class: activators | 340,000 compounds, 1.8% hits; further: % of control where 0% means no effect; nearly all actives have a fitted effect of over 55% in size
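Per well, 250 cells were exposed to pinned compound for 48 hr. Nuclear DNA was visualised with Hoechst (40 min, 37 C) and total object intensity recorded by fluorescence scanning.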
KB-3-1 cytotox = kills parental KB-3-1 adenocarcinoma cells; KB-3-1 viability, CellTiter-Glo ATP luminescence, 72 h; Potency, µM (doses to about 46.1 µM), usual class: cytotoxic; 400,000 compounds, 1.4% hits; AID 1347075; further: on the % scale 0 is the no-effect control and ±100 the full control effect; nearly all actives have a fitted effect of over 60% in size
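Luminescent ATP read-out (CellTiter-Glo) measures survival of drug-naive KB-3-1 cells after 72 h compound exposure at 37 °C. Titration series was screened from lowest to highest concentration, with DMSO vehicle plates as background controls.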
The depositor's hits bear a star; [ ] = dose if it differs, or a comment. The call rests on the fitted dose curve; in most records, active means well fitted curve in the direction sought with a large enough effect; inconclusive means small, poorly fitted or top-dose-only effect, or another doubt; inactive means no such curve, though single readings can be large; an effect the other way counts as inactive or inconclusive. Potency means the concentration at half of the fitted maximal effect.

What do the screens show for `Cc1nc2ccc(S(=O)(=O)NC(C(=O)N3CCN(c4cccc(Cl)c4)CC3)C(C)C)cc2s1` (centres undefined)?
KB-V1 MDR tox: inactive; KB-3-1 cytotox: inactive

Results for CCOC(=O)c1sc2ccccc2c1OC(=O)c1ccccc1OC ?
HT1080-NT tox: inconclusive; HT1080 IDH1KD tx: inconclusive; KB-V1 MDR tox: inactive; MCF10A rerep: inconclusive; SW480 rerep: 0.581µM*; KB-3-1 cytotox: inactive

Results for CCN(CC)CCCNC(=O)c1ccc2c(SCC(=O)O)c3c(nc2c1)CCC3 ?
MCF10A rerep: -19.7%; SW480 rerep: 0.6%

Results for CCCCCc1ccc(C)cc1O ?
MCF10A rerep: 3.6%; SW480 rerep: 0.7%

Results for Cc1cccc(C(=O)NCC(=O)OCC(=O)c2ccc3ccccc3c2)c1 ?
KB-V1 MDR tox: inactive; KB-3-1 cytotox: inactive

How did Cc1ccc(C)c(S(=O)(=O)N2CCCC2CNC(=O)C(=O)NCC2CCCO2)c1 (centres undefined) do in these assays?
HT1080-NT tox: 17.8%; HT1080 IDH1KD tx: 13.3%; KB-V1 MDR tox: inactive; MCF10A rerep: 27.2%; SW480 rerep: 5.8µM*; KB-3-1 cytotox: inactive

How did Cc1c(Cl)cccc1NS(=O)(=O)c1ccccc1 do in these assays?
HT1080-NT tox: -5.9%; HT1080 IDH1KD tx: inconclusive; KB-V1 MDR tox: 18.4µM*; MCF10A rerep: 27.2%; SW480 rerep: 0.8%; KB-3-1 cytotox: inactive

How did O=c1c2ccccc2nnn1CCO do in these assays?
HT1080-NT tox: 5.1%; HT1080 IDH1KD tx: 7.0%; KB-V1 MDR tox: inactive; MCF10A rerep: -1.2%; SW480 rerep: 1.8%; KB-3-1 cytotox: inactive

What do the screens show for `CC1(C(=O)NCc2cccc(C(F)(F)F)c2)CCN1C1Cc2ccccc2C1` (centres undefined)?
HT1080-NT tox: inconclusive; HT1080 IDH1KD tx: inconclusive; KB-V1 MDR tox: inactive; KB-3-1 cytotox: inactive

Results for CCOC(=O)[C@]12CCCC=C1N(Cc1ccc3c(c1)OCO3)C(=O)[C@H](CC(=O)NCc1cccc(C(F)(F)F)c1)C2 ?
HT1080-NT tox: 10.3µM*; HT1080 IDH1KD tx: 16.4µM*; KB-V1 MDR tox: inconclusive; KB-3-1 cytotox: inactive

How did CC(C)(C)C(=O)/C(C#N)=C/c1cccs1 do in these assays?
HT1080-NT tox: 21.0%; HT1080 IDH1KD tx: 10.8%; KB-V1 MDR tox: inactive; MCF10A rerep: -4.7%; SW480 rerep: -0.8%; KB-3-1 cytotox: inactive

What do the screens show for `Cc1ccc2c(c1)C(=O)C(=O)N2CC1COc2ccccc2O1` (centres undefined)?
HT1080-NT tox: -2.4%; HT1080 IDH1KD tx: inconclusive; KB-V1 MDR tox: 20.6µM*; MCF10A rerep: inconclusive; SW480 rerep: 23.1µM*; KB-3-1 cytotox: inconclusive

Results for Cc1ccc(N(CC(N)=O)C2SC(=O)N(Cc3ccccc3)C2=O)cc1 (centres undefined) ?
HT1080-NT tox: 0.8%; HT1080 IDH1KD tx: -5.2%; KB-V1 MDR tox: inactive; MCF10A rerep: 20.6µM*; SW480 rerep: inconclusive; KB-3-1 cytotox: inactive

How did O=C(O)c1ccc(Oc2ccc([N+](=O)[O-])cc2)c([N+](=O)[O-])c1 do in these assays?
HT1080-NT tox: 1.6%; HT1080 IDH1KD tx: -10.2%; KB-V1 MDR tox: inconclusive; MCF10A rerep: 1.9%; SW480 rerep: 12.8%; KB-3-1 cytotox: inactive

Results for Cc1cc(OCC(=O)NCCc2c[nH]c3ccccc23)c2c(C)cc(=O)oc2c1 ?
HT1080-NT tox: 8.3%; HT1080 IDH1KD tx: 0.9%; KB-V1 MDR tox: inactive; MCF10A rerep: 3.6%; SW480 rerep: -18.8%; KB-3-1 cytotox: inactive

What do the screens show for `Cc1cc(C)c2nc(-c3ccccn3)cc(C(=O)NCc3ccc(S(N)(=O)=O)cc3)c2c1`?
KB-V1 MDR tox: inactive; MCF10A rerep: 12.6µM*; SW480 rerep: -1.7%; KB-3-1 cytotox: inactive

How did CCOC(=O)C1=C(C)Nc2sc(C(=O)c3ccc(C)cc3)c(N)c2C1c1ccc(C(=O)OC)cc1 (centres undefined) do in these assays?
HT1080-NT tox: 0.7%; HT1080 IDH1KD tx: -16.7%; KB-V1 MDR tox: inactive; MCF10A rerep: 3.66µM*; SW480 rerep: 18.4µM*; KB-3-1 cytotox: inactive

What do the screens show for `N#Cc1ccccc1OC1=NS(=O)(=O)c2ccccc21`?
KB-V1 MDR tox: inactive; KB-3-1 cytotox: inactive

How did Cn1c(SCC(=O)N2CC(=O)Nc3ccccc32)nnc1C(F)(F)F do in these assays?
HT1080-NT tox: 11.0%; HT1080 IDH1KD tx: 15.8%; KB-V1 MDR tox: inactive; MCF10A rerep: 2.5%; SW480 rerep: -2.7%; KB-3-1 cytotox: inactive

What do the screens show for `CC(=O)Nc1ccc(NC(=O)c2ccc(NS(=O)(=O)c3cc(C(C)(C)C)cc(C)c3C)cc2)cc1`?
HT1080-NT tox: inconclusive; HT1080 IDH1KD tx: inconclusive; KB-V1 MDR tox: inactive; MCF10A rerep: 18.4µM*; SW480 rerep: 1.1%; KB-3-1 cytotox: inactive

How did CCCc1nn2c(=O)cc(COC(=O)C3CCCCC3)nc2s1 do in these assays?
KB-V1 MDR tox: inconclusive; KB-3-1 cytotox: inactive

Results for N#C/C(=C\c1cccs1)C(=O)c1ccccc1Cl ?
HT1080-NT tox: inconclusive; HT1080 IDH1KD tx: inconclusive; KB-V1 MDR tox: inactive; MCF10A rerep: 5.8µM*; SW480 rerep: inconclusive; KB-3-1 cytotox: inactive

What do the screens show for `CCCNC(=O)c1ccc2c(=O)c(O)c(-c3cccc(Br)c3)[nH]c2c1`?
HT1080-NT tox: -14.5%; HT1080 IDH1KD tx: inconclusive; KB-V1 MDR tox: inactive; MCF10A rerep: -33.8%; SW480 rerep: -18.6%[9.22 µM]; KB-3-1 cytotox: 11.6µM*

How did CCOC(=O)[C@]12CCCC=C1N(Cc1ccco1)C(=O)[C@H](CC(=O)N1CCSCC1)C2 do in these assays?
HT1080-NT tox: 18.1%; HT1080 IDH1KD tx: 11.9%; KB-V1 MDR tox: inconclusive; KB-3-1 cytotox: inactive

Results for Cc1cc(C)nc(Sc2ccc(C=O)cc2[N+](=O)[O-])n1 ?
HT1080-NT tox: 1.1%; HT1080 IDH1KD tx: 12.1%; KB-V1 MDR tox: inactive; MCF10A rerep: 0.0%; SW480 rerep: -6.9%; KB-3-1 cytotox: inactive

How did CCN(CC)CCN(C(=O)c1cc2ccccc2cc1OC)c1nc2ccc(F)cc2s1 do in these assays?
HT1080-NT tox: 18.4µM*; HT1080 IDH1KD tx: inconclusive; KB-V1 MDR tox: inactive; MCF10A rerep: 12.4%; SW480 rerep: inconclusive; KB-3-1 cytotox: inactive
